# G9a inh – qHTS Assay for Inhibitors of Histone Lysine Methyltransferase G9a; AID 504332, 2011; hit rate 8.8% among 350,000; G9a H3K9 monomethylation, AlphaScreen, 2 h; Potency, µM (highest dose often 102 µM), most hits filed as inhibitors; Histone-lysine N-methyltransferase EHMT2 (Homo sapiens), Q96KQ7; note: nearly all actives have a fitted effect of over 75% in size
# Target sequence (Q96KQ7 913-1193 limits assumed): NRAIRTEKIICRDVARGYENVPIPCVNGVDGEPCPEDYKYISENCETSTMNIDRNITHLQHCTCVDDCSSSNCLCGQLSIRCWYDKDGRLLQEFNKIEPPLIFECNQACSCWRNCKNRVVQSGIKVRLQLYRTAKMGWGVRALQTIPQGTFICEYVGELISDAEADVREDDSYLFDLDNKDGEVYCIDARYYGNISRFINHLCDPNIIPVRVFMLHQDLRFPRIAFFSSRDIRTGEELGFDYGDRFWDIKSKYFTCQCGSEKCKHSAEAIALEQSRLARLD
#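 Quantitative HTS format: methyltransferase activity on a biotin-tagged H3K9 peptide is measured by AlphaScreen, using a rabbit anti-monomethyl-H3K9 antibody with streptavidin donor and anti-IgG acceptor beads. Final levels are 20 nM enzyme, 500 nM peptide, 20 uM SAM; 2 h RT.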
# L3MBTL1 inh – qHTS Assay for the Inhibitors of L3MBTL1. Lethal(3)malignant brain tumor-like protein 1 (Homo sapiens), Q9Y468. AlphaScreen L3MBTL1–H3K9me1 peptide binding. Potency, µM (top dose mostly 57.1 µM), hits mostly inhibitors. hit rate 0.66% among 230,000; note: nearly all actives have a fitted effect of over 60% in size
#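 AlphaScreen proximity signal between nickel-chelate acceptor and streptavidin donor beads (final 10 ug/mL) reports binding of 50 nM L3MBTL1 to 75 nM biotin-H3 K9me1 peptide; complex incubated with compounds 30 min at room temperature; cefsulodin titration as control.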
# BAZ2B block – qHTS Assay for Inhibitors of BAZ2B; Bromodomain adjacent to zinc finger domain protein 2B (Homo sapiens), Q9UIF8; AlphaScreen BAZ2B-H3K14Ac peptide displacement; Potency, µM (titrated, usually from 114 µM), most hits filed as inhibitors; hit rate 4.4% among 360,000; AID 504333, 2011; note: nearly all actives have a fitted effect of over 60% in size
#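 In this displacement format the biotinylated H3(5-23) peptide acetylated at Lys14 serves as ligand at 50 nM, with BAZ2B at 50 nM in PBS pH 7.4 containing 0.01% Tween-20. Donor and acceptor beads are 10 ug/mL final.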
# JMJD2A Tudor – qHTS Assay for Inhibitors of JMJD2A-Tudor Domain; Lysine-specific demethylase 4A (Homo sapiens), O75164; hit rate 4.4% among 390,000; Potency, µM (top dose mostly 114 µM), actives largely listed as inhibitors; AlphaScreen JMJD2A-Tudor / H3K4me3 peptide binding; note: nearly all actives have a fitted effect of over 50% in size
# Sfp inh – qHTS Assay for Inhibitors of Bacillus subtilis Sfp phosphopantetheinyl transferase (PPTase); Potency, µM, hits mostly inhibitors; hit rate 3.5% among 310,000; Biochemical Sfp PPTase activity, qHTS; 4'-phosphopantetheinyl transferase ffp (Bacillus subtilis), Q9F4F7;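 note: the enzyme is Sfp with the accession as filed and its product quenches rhodamine fluorescence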
#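 With Hepes-Na pH 7.6 buffer containing 10 mM MgCl2, Sfp (15 nM) modified BHQ-2-YbbR (12.5 uM) using rhodamine-CoA (5 uM). Two reads 30 minutes apart at 525/598 nm yielded each well's rate.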
# HP1b chromo inh – HTS for Inhibitors of HP1-beta Chromodomain Interactions with Methylated Histone Tails; Chromobox protein homolog 1 (Homo sapiens), P83916; AlphaScreen HP1-beta / biotin-H3K9me3 peptide binding; Potency, µM (series often up to 114 µM), hits mostly inhibitors; hit rate 0.56% among 390,000; note: nearly all actives have a fitted effect of over 70% in size
# Target sequence (P83916 whole entry, looked up): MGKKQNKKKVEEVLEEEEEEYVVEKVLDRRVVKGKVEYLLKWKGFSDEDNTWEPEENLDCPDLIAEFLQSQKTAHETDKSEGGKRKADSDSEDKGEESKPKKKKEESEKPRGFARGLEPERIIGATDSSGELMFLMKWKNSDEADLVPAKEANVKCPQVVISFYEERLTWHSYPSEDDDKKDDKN
#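 AlphaScreen: HP1-beta (50 nM) preformed 30 min with biotin-H3(1-18)K9me3 peptide (50 nM) in PBS pH 7.4, 0.01% Tween-20. Compound added for 30 min at RT, then streptavidin donor/nickel chelate acceptor beads (10 ug/mL) for 30 min.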
# Numbers stand for hits; i = inactive; ? = inconclusive; nt = no result shown; [ ] = remark or other dose. This is a sample that favours compounds with a hit; in the whole collection about 12% have one here. Calls come from the whole dose curve; as a rule, active = well fitted curve in the direction sought with a large enough effect; inconclusive = small, poorly fitted or top-dose-only effect, or another doubt; inactive = no such curve, though single readings can be large; an effect the other way counts as inactive or inconclusive.
SMILES,G9a inh,L3MBTL1 inh,BAZ2B block,JMJD2A Tudor,Sfp inh,HP1b chromo inh
C/C(=N\NC(=O)c1ccc(Cl)cc1)c1cccc(NC(=O)c2cccnc2)c1,i,i,i,i,i,i
CN(C)CCN(C(=O)c1ccc(Br)s1)c1nc2cc3c(cc2s1)OCCO3,?,nt,nt,i,56µM,i
CCc1ccc(NCc2cc3cc4c(cc3n(CC(=O)Nc3ccc(Cl)cc3)c2=O)OCO4)cc1,?,nt,i,i,nt,i
CC(C)CCNC(=O)c1ccc2c(c1)N(Cc1ccccc1F)C(=O)c1ccccc1S2=O (stereo unspecified),i,nt,i,i,nt,i
Cc1ccc(S(=O)(=O)Nc2nc(C)c(NC(=O)OCCCl)s2)cc1,i[2.33 µM],nt,?,i,50.1µM,i
O=C(CC(=O)c1ccccc1O)c1ccc(F)cc1,i,nt,?,i,i,i
CCOC(=O)c1c(-c2ccccc2)csc1NC(=O)c1cc(-c2ccc(C)c(F)c2)on1,i,nt,i,i,nt,i
COc1ccc(/C=C2\CCCc3c2nc2ccccc2c3C(=O)O)cc1OC,28µM,?,i,nt,35µM,nt
COc1ccc(-c2oc3cccnc3c2C#CCO)cc1,50µM,i,i,i,i,i
O=C1/C(=C/c2ccc([N+](=O)[O-])cc2)C=C(c2ccccc2)N1c1ccccc1,?,i,i,i,i,i
CC(=O)c1c(C)[nH]c(C(=O)Nc2cccc(C)c2C)c1C,i,nt,i,i,i,i
CCOc1ccc(Nc2c(S(=O)(=O)c3ccc(Cl)cc3)cnc3ccc(OCC)cc23)cc1,i,nt,i,i,nt,i
CC(=O)c1cccc(NC(=O)CCCSc2nc(-c3ccco3)cc(C(F)(F)F)n2)c1,i,nt,i,i,nt,i
Oc1ccc(/C=N/N(c2ccccc2)c2ccccc2)c(O)c1O,14µM,nt,25µM,nt,i,nt
COc1cccc(CN2C(=O)CN(C3CCCCC3)C(=O)C2c2ccc(OC)c(OC)c2)c1 (stereo unspecified),i,nt,i,i,nt,i
COc1ccc2ncc3c(-c4ccccc4)nn(-c4ccc(C)c(C)c4)c3c2c1,i,nt,nt,?,nt,i
Cc1ccc(NC(=O)c2c(C)oc3ncnc(N4CCCCC4)c23)c(C)c1,i,nt,i,i,nt,i
COc1ccc(NC(=S)Nc2ccccc2)cn1,i,i,i,i,i,i
Cc1ccc(S(=O)(=O)N(CCC(=O)N2CCOCC2)c2ccccc2)cc1,14.1µM,i,i,i,nt,i
Cc1cccc(-n2c(-c3ccncc3)n[nH]c2=S)c1,1.3µM,i,i,28µM,79µM,i
Cc1cccc(CNC(=O)C2CCN(S(=O)(=O)c3cccc4nonc34)CC2)c1,i,nt,i,i,nt,i
COc1ccc(Cl)cc1NC(=O)Cn1c(=O)n2nc(-c3ccccc3)nc2c2ccccc21,i,nt,i,i,nt,i
CC(=O)Nc1cc2c(s1)c1cnn(Cc3ccccc3F)c(=O)c1n2C,i[12.7 µM],i,i,nt,nt,nt
COc1ccc2c(c1)O[C@H](c1ccc3c(c1)OCO3)[C@@H](OC(=O)NCc1ccco1)C2=O,nt,nt,nt,nt,89µM,nt
O=C(Nc1ccc(N2CCN(c3ccc(F)cc3)CC2)c(C(=O)O)c1)c1cccs1,i,nt,i,i,nt,i
SMILES,G9a inh,L3MBTL1 inh,BAZ2B block,JMJD2A Tudor,Sfp inh,HP1b chromo inh
CCN(CC)CCSc1nc2c([nH]1)c(=S)n(C)c(=O)n2C,nt,nt,nt,17.8µM,nt,i
CN(CC(=O)Nc1cccc(F)c1)C(=O)c1ccc(N2CCCCCC2)c([N+](=O)[O-])c1,?,i,?,?,nt,?
COc1cc(O)c(/C=N/NC(=O)c2ccncc2)c(OC)c1[N+](=O)[O-],i,nt,7.94µM,50.1µM,i,i
CCC(=O)Nc1ccccc1-c1nc2ccccc2n(C(C)C(=O)Nc2cccc(Cl)c2C)c1=O (stereo unspecified),?,nt,?,i,nt,i
O=C1CSC(=S)N1/N=C/c1cccnc1,7.08µM,nt,i,i,?,i
CCOC(=O)c1c(C)c(-c2ccccc2)n(CC(=O)Nc2cc(OC)cc(OC)c2)c1C,i,nt,i,i,nt,i
CCc1cc(C(=O)OC)c(NC(=O)CN2CCN(C(=O)c3ccco3)CC2)s1,nt,nt,i,i,i,i
Cc1nc2nc(SCC(=O)NCCCN3CCCCCC3)nn2c(C)c1Cc1ccccc1Cl,79µM,nt,i,?,i,i
CCN1CCN(CCC(=O)Nc2cc(C)ccc2C)CC1,i,i,i,i,i,i
COC(=O)[C@@]1(Cc2ccc(OC)cc2)[C@@H]2C(=CC(=O)[C@H]2CC(=O)C(=O)N(C)C)CN1C(=O)c1ccccc1,?,i,i,i,i,i
CCCCC#Cc1nc(NC)c2ncn([C@@H]3O[C@@H](CO)[C@H](O)[C@H]3O)c2n1,nt,nt,nt,nt,i,nt
CCOC(=O)C1(C)/C(=N/Nc2cccc(Cl)c2)C(=O)C(=O)N1c1ccccc1 (stereo unspecified),?,i,?,28µM,i,?
O=S(=O)(c1ccc(Cl)cc1)N1CCN(c2nc(-c3ccc(F)cc3)nc3cc(Cl)ccc23)CC1,nt,nt,nt,i,nt,i
O=C(NC1=NCCS1)C12CC3CC(C1)CC(C(=O)NC1=NCCS1)(C3)C2,?,i,50µM,56µM,i,i
CSc1nn(Cc2ccccc2C)c(NC(C)=O)c1S(=O)(=O)c1ccc(C)cc1,i,nt,i,i,nt,i
O=C(N/N=C/c1ccc([N+](=O)[O-])o1)c1cc2ccccc2o1,50µM,nt,i,i,i,i
CN(C)C(=O)c1cnc(Sc2ncc(C(F)(F)F)cc2Cl)n1C,56.2µM,nt,i,i,i,i
Cc1cccc(OCC(=O)Nc2ccc(OCc3cc(=O)n4cc(C)ccc4n3)cc2)c1,i,nt,i,i,nt,i
CCN(CC)c1ccc(NC(=O)c2ccc3c(c2)OCO3)cc1,6.3µM,nt,45µM,?,i,?
CC1=CC(C)(C)NC(=S)N1c1ccc(C)c(C)c1,i,nt,i,i,i,i
CCCCCc1ccc(OCCOCCn2c[n+](C)c3ccccc32)c(CCCCC)c1,i,nt,i,?,50.1µM,i
c1ccc(C2=Nc3c(ccc4ccccc34)C(c3ccncc3)=NN2)cc1,nt,i,35µM,35µM,i,?
Cc1cc2ccccn2c1C(=O)c1ccncc1,i,i,i,i,i,i
CCOC(=O)C1CCCN(Cc2ccc3c(c2)OCO3)C1 (stereo unspecified),8.91µM,i,50.1µM,2.51µM,i,25.1µM
COc1ccc(CCNCc2ccc(OCc3ccccc3)cc2)cc1,i,nt,i,i,i,i
SMILES,G9a inh,L3MBTL1 inh,BAZ2B block,JMJD2A Tudor,Sfp inh,HP1b chromo inh
Cc1ccc(NC(=S)NNC(=O)CCn2cc(C)cn2)cc1,50µM,i,i,i,i,i
O=C(O)c1cccc(N2C(=O)/C(=C/c3ccc([N+](=O)[O-])cc3)C=C2c2ccccc2)c1,16µM,nt,40µM,25µM,?,i
Cc1nc(NS(=O)(=O)c2ccccc2)sc1NC(=O)OC(C)C,i[0.0925 µM],i,i,i,50.1µM,i
O=C(CCCN1C(=O)c2cccnc2C1=O)Nc1ccc(F)cc1Cl,i,nt,i,i,i,i
CCCOc1ccc(C(=O)NNC(=S)NC(=O)c2ccccc2)cc1,?,nt,i,?,i,i
COc1ccccc1-c1nnc(SC(C(=O)c2c[nH]c3ccccc23)c2ccccc2)n1C (stereo unspecified),79µM,i,i,?,i,i

# Assay outcomes (PubChem BioAssay)
